Screening results: PubChem BioAssay, National Center for Advancing Translational Sciences (NCATS)
HPGD block = qHTS Assay for Inhibitors of HPGD (15-Hydroxyprostaglandin Dehydrogenase); 15-hydroxyprostaglandin dehydrogenase [NAD(+)] (Homo sapiens), P15428; purified HPGD, NADH fluorescence kinetic, PGE2 substrate; Potency, µM, without a hit: at the highest dose activity change, negative = inhibition, hits mostly inhibitors; 150,000 tested, 4.3% active; AID 894, 2007; note: potency is the fitted concentration of half-maximal effect
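NADH formation kinetics: reaction with 30 uM PGE2 and 1 mM NAD+ (final), 20 nM enzyme, Tris-HCl pH 8 with Tween 20, after 15 min compound preincubation at room temperature. Fluorescence change, last versus first of five reads.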
ALDH1A1 block = qHTS Assay for Inhibitors of Aldehyde Dehydrogenase 1 (ALDH1A1) | Aldehyde dehydrogenase 1A1 (Homo sapiens), P00352 | Purified ALDH1A1, NADH fluorescence, propionaldehyde substrate | Potency, µM (top dose mostly 75.3 µM), inactives show top-dose activity, negative = inhibition, most hits filed as inhibitors | 220,000 tested, 7.3% active | AID 1030, 2008;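 note: potency is the fitted concentration of half-maximal effect; plate controls were no enzyme wells and a reference inhibitor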
Target sequence (P00352 whole entry, looked up): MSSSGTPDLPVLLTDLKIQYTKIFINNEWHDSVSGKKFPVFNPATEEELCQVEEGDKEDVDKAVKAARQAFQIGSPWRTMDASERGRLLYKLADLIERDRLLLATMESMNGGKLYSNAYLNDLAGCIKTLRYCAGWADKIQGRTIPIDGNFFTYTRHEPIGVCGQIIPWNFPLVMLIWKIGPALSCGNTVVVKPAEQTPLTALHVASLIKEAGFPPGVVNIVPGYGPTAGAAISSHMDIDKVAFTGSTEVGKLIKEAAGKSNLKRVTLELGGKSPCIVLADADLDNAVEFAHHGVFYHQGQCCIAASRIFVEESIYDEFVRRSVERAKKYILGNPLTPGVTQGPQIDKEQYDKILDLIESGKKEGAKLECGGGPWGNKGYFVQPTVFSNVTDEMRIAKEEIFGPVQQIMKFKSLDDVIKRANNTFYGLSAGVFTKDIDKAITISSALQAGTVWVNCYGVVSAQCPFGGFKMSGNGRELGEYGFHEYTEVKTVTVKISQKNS
JMJD2E inh = qHTS Assay for Inhibitors of Human Jumonji Domain Containing 2E (JMJD2E); Lysine-specific demethylase 4E (Homo sapiens), B2RXH2; JMJD2E catalytic domain, FDH-coupled NADH fluorescence (FDH is formaldehyde dehydrogenase); Potency, µM (highest dose often 57.1 µM), for inactives: at the highest dose activity change, negative = inhibition, actives largely listed as inhibitors; 230,000 tested, 1.6% active; AID 2147, 2009;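 note: potency is the fitted concentration of half-maximal effect; 0% = wells with enzyme and -100% = buffer wells without enzyme; nearly all actives have a fitted effect of over 50% in size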
PNC inhibitor = High Content Assay for Compounds that inhibit the Assembly of the Perinucleolar Compartment; PC3M PTB-GFP, PNC prevalence imaging, 16 h; active compounds read low; activity change (PNC), negative = inhibition, % at 10 µM; 140,000 tested, 3.1% active; AID 2417, 2010;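 active = readout at or below -70, meaning at least 70% loss of cells showing the perinucleolar compartment, a nuclear body marking cancer cells; inconclusive = readout between -30 and a set limit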;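 note: plate controls were DMSO wells for no effect and camptothecin positive control wells for full effect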
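PC3M cells stably expressing PTB-GFP, 750–1000 cells/well, treated 16 h at 37 °C with compound (23 nl of library stock), in duplicate. After paraformaldehyde fixation and Hoechst stain, imaged at 20x; PNC prevalence scored by image analysis.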
An asterisk follows results filed as active; ? = inconclusive; . = no result shown; [ ] = another dose, or the depositor's remark. A selection: hits, their analogues and other compounds. The true share with any hit is near 11%. Unless noted, calls come from the whole dose curve; as a rule, active = well fitted inhibition curve with a large enough effect (not every such curve was filed as active); inconclusive = small, poorly fitted or top-dose-only effect, or another doubt; inactive = no such curve, though single readings can be large or run the other way. Unless noted, % is set by controls: 0 for no effect and ±100 for the full control effect.

SMILES	HPGD block	ALDH1A1 block	JMJD2E inh	PNC inhibitor
N#Cc1cnc2ncnn2c1-c1ccccc1	-8%	7%	2%	-12
CCOC(=O)CC(=O)CSc1nc2ccc(OC)cc2cc1C	.	-4%	-3%	.
Cc1cccc(N(C(=O)Cn2nnc3ccccc32)C(C(=O)NC(C)(C)C)c2ccsc2)c1 (centres undefined)	-4%	11%	5%	-94*
O=C(Nc1ccccc1C(=O)N/N=C/c1ccc(F)cc1)c1ccccc1Br	-18%	?	1%	-114*
CCCOc1ccc(CSc2nc3ccccc3[nH]2)cc1	-20%	9%	-3%	74
O=c1[nH]c(CN2CCN(c3ccccc3O)CC2)nc2scc(-c3ccccc3Cl)c12	.	.	-9%	.
COc1ccc(-n2c(SCc3nnc(-c4ccccc4)o3)nnc2-c2ccccc2)cc1	-9%	-2%	6%	49
COc1ccc(/C=C/C(=O)c2nc3ccccc3n2CC(=O)c2ccc(OC)cc2)cc1	-18%	16µM*	?	-18
CCC(=O)/C=C1/Sc2ccccc2N1CC	28µM*	3.5µM*	-5%	4
COc1cc(OC)c(C2CC(=O)N3CN(c4ccccc4C)CSC3=C2C#N)cc1OC (centres undefined)	8.9µM*	4µM*	22µM*	-18
CC(=O)NCCc1c(Cc2ccccc2)[nH]c2ccccc12	14µM*	2%	7%	.
Cc1ccccc1C(=O)N/N=C/c1ccc([N+](=O)[O-])s1	-20%	?	-5%	?
O=C(O)C1(O)CC(O)C(O)C(O)C1 (centres undefined)	-5%	-6%	-10%	.
O=C(O)c1ccc(CSc2nc3ccc(N4C(=O)C5C6C=CC(C6)C5C4=O)cc3s2)cc1 (centres undefined)	16µM*	28µM*	4%	27
CCS(=O)(=O)c1ccc(Sc2nncn2C)c([N+](=O)[O-])c1	.	22µM*	-6%	.
O=c1c(O[C@@H]2O[C@H](CO)[C@@H](O)[C@H](O)[C@H]2O)c(-c2ccc(O)c(O)c2)oc2cc(O)cc(O)c12	.	.	13µM*	.
Cc1cccc(C(=O)N[C@H](C(=O)Nc2ccc(S(=O)(=O)NC3=NCCCCC3)cc2)C(C)C)c1	.	20µM*	-8%	.
O=C(OCC(=O)N1CCN(c2ccccc2)CC1)c1ccc[n+]([O-])c1	.	-1%	-1%	.
CCN(CC)c1ccc(/C=C(\C#N)C(=O)c2ccc(Br)cc2)cc1	-12%	11µM*	-1%	-20
c1ccc(-c2nc(-c3ccccc3)c(NC3CCCCC3)o2)cc1	-1%	1%	-1%	.
Cc1ccccc1-n1nnnc1SCC(=O)c1c(N)n(C)c(=O)n(C)c1=O	.	0.35µM*	2%	.
O=C(Nc1cccc(S(=O)(=O)N2CCCC2)c1)c1cc(-c2ccccn2)nc2ccccc12	.	-4%	-3%	.
CC(CN1CCOCC1)C(=O)c1ccccc1 (centres undefined)	-5%	32µM*	-3%	58
CS(=O)(=O)N1CCN(c2ccccc2NC(=S)NC(=O)c2ccccc2[N+](=O)[O-])CC1	.	0.71µM*	-18%	.
CCCC(=O)c1ccc2c(c1)OCCO2	28µM*	3%	1%	-27
SMILES	HPGD block	ALDH1A1 block	JMJD2E inh	PNC inhibitor
O=C(CSc1nnc(-c2cccnc2)n1-c1ccc(SC(F)F)cc1)N1CCCc2ccccc21	-2%	20µM*	-8%	28
CN1CCC2(CC1)CCN(C(=O)c1cccc(F)c1)CC2	-10%	9%	.	.
NNC(=O)Nc1cccc(C(F)(F)F)c1	.	?	12%	.
O=C1N=C(c2ccccc2)C(c2ccccc2)N1 (centres undefined)	?	?	?	-24
COc1ccc(C(=O)CSc2nn3c(=O)c(C(C)(C)C)nnc3s2)cc1	-16%	0.4µM*	-7%	?
S=P(c1ccc(N2CCOCC2)cc1N1CCOCC1)(N1CCOCC1)N1CCOCC1	25µM*	28µM*	4%	?
Cc1ccc2c(c1)C(c1ccccc1)N(C(=O)c1ccc3c(c1)OCO3)CC(=O)N2 (centres undefined)	.	.	1%	.
COc1ccc(CCNC(=O)CSc2nn(-c3ccccc3)c(=S)s2)cc1	.	.	0%	.
COc1cc(-c2c(C#N)c(N)nc(SCc3ccncc3)c2C#N)cc(OC)c1OC	13µM*	29%	?	?
CCOC(=O)C1=C(C)NC(=O)CC1c1cc(OC)c(OC)cc1Br (centres undefined)	.	8%	-2%	.
N#CC1=C(N)SC(N)=C(C#N)C1c1ccc([N+](=O)[O-])cc1	?	10µM*	-11%	50
CC(C)(C)c1ccc(C(=O)NCC(=O)N/N=C/c2ccccc2OCC(=O)O)cc1	.	1%	-1%	.
CCOC(=O)Cc1nc(-c2cccc(C(F)(F)F)c2)no1	.	12%	-3%	.
O=C(Cc1ccccc1)NCCc1cccc(Cl)c1	10µM*	?	8%	-26
COC(=O)c1cc(NS(=O)(=O)c2ccc(C)c3ccccc23)ccc1N1CCOCC1	.	.	-16%	.
CC(C)CN(C(=O)CSc1nn(-c2ccc(Cl)cc2)c(=S)s1)C1CCS(=O)(=O)C1 (centres undefined)	-14%	?	-4%	-17
Cc1cc(/C=C(\C#N)C(=O)OCC#N)c(C)n1CC(C)C	.	25µM*	-28%	.
COC/C=C/C1=CC2=CC(=O)C(C)(OC(=O)c3cnc4ccccc4n3)C(=O)C2=CN1Cc1ccc2c(c1)OCO2 (centres undefined)	-3%	?	-22%[11.4 µM]	.
COc1ccc(NS(=O)(=O)c2ccc(NC(=S)NC(=O)c3cccnc3)cc2)nn1	.	15µM*	1%	.
CC(C)(C)c1nnc2sc(SCC(=O)c3ccccc3)nn2c1=O	-22%	?	-5%	16
COC(=O)C1(C(=O)OC)C[C@@H]2CON=C2[C@H]1c1ccccc1	-11%	11%	-4%	.
COc1c(-c2ccc(O)c(O)c2)oc2cc(O)cc(O)c2c1=O	-8%	-7%	14µM*	.
CCN1CC(CN(C)Cc2nc(Cc3ccccc3)no2)CC1=O (centres undefined)	.	0%	5%	.
COc1ccccc1CN(CC(=O)NCC1CCCO1)C(=O)CNS(=O)(=O)c1ccc(C)cc1 (centres undefined)	1%	13µM*	6%	21
Cc1nnc(SCC(=O)NCCN2C(=O)CSC2=O)n1-c1ccccc1	.	-7%	1%	.
O=C(NCCc1ccccc1)C1c2ccccc2C(=O)N1Cc1cccs1 (centres undefined)	.	13µM*	0%	.
COc1cc2cccc(OC)c(=O)c2c(OC)c1OC	.	-7%	-24%	.
Cc1cccc(Nc2nnc(SCC(=O)Nc3cccc(S(=O)(=O)N4CCCCC4)c3)s2)c1	20µM*	?	-3%	13
